Source: PubChem BioAssay (NCI)
“And” between values parts separate entries of the source, which are not always exact repeats. Equal entries are not always repeated. Compounds without any hit were thinned out: in the full panel of roughly 79,000, 15% have a hit. The source holds several records for some structures; these can differ, active in one and inactive in another. The source made the active and inactive calls. Cut-off read from the data, not from the text of the source: active = growth inhibition above about 70%; inactive = the rest. Where a SMILES comes first, the peptide text is derived from it.

Experiment: NCI Yeast Anticancer Drug Screen. Data for the bub3 strain (AID 167)
Conditions: S. cerevisiae bub3 mutant strain, at 50.0 µM (retest, dose inferred, filed as 5.0), stronger effect = higher value
Method in brief: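 Readout: yeast growth inhibition, expressed relative to vehicle-only wells. The test organism is a mutant strain from a panel with lesions in DNA repair or checkpoint genes.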

| Compound | growth inhibition |
| --- | --- |
| Cc1cccc(Cc2ccccc2Cl)c1O | 82% (active) |
| OC1CN(Cc2ccccc2)C[C@@H]1O (stereo partly drawn) | 99% (active) |
| BrC(c1cccc2ccccc12)c1cccc2ccccc12 | 96% (active) |
| COc1nc(NC2OC(CO)C(O)C(O)C2O)c(Cl)c(=O)n1C (stereo not drawn) | -2% (inactive) |
| O=S(=O)(CC(Cl)c1ccccc1)c1nc2ccccc2s1 (stereo not drawn) | -30% (inactive) |
| CCCCCCCCCCCCOS(=O)(=O)O | -20% (inactive) |
| O=C(NNc1ccnc2cc(Cl)ccc12)/C(=C/c1ccc2c(c1)OCO2)NC(=O)c1ccccc1 | 83% (active) |
| O=C(CCN1CCN2c3ccccc3CCC2C1)c1ccc(F)cc1 (stereo not drawn) | 84% (active) and 99% (active) |
| CC1C[C@]2(C)C(=O)Nc3ccccc3[C@@H]2Nc2ccccc21 (stereo partly drawn) | 73% (active) |
| Nc1nc(=S)c2ncn(C3OC(CO)C(O)C3O)c2[nH]1 (stereo not drawn) | 14% (inactive) |
| O=C(O)c1c2ccccc2nc2[nH]c(=O)[nH]c(=O)c12 | -5% (inactive) |
| N#Cc1c(/N=C/c2ccccc2Cl)sc2c1CCC2 | -10% (inactive) |
| CCC1=C(C)/C(=C/c2[nH]c(C)c(CC)c2C)N=C1C | 45% (inactive) and 33% (inactive) |
| O=C(O)c1ccccc1C(=O)O | -6% (inactive) |
| Cc1cc(C)nc(NS(=O)(=O)c2ccc(Nc3c4ccccc4nc4c(C(=O)NCCCN(CCO)CCO)cccc34)cc2)n1 | 3% (inactive) |
| CCCCCCCCCCCCCCCCCCOCC(COP(=O)([O-])OCC[N+](C)(C)C)OC (stereo not drawn) | -28% (inactive) |
| S=c1nc[nH]c2[nH]ccc12 | -6% (inactive) |
| C=C[C@]1(C)C=C2C(O)CC3C(C)(C)CCC[C@]3(CO)C2CC1 (stereo partly drawn) | 99% (active) |
| c1ccc(-c2cnc(-c3ccc(-c4ncc(-c5ccccc5)o4)cc3)o2)cc1 | 5% (inactive) |

| Compound | growth inhibition |
| --- | --- |
| Nc1ccc2c(ccc3ccc4ccccc4c32)c1 | 97% (active) |
| O/N=C(\CC(O)(C(F)(F)F)C(F)(F)F)c1cccc(Cl)c1 | 97% (active) |
| CC(=O)OC1CCC2(C)C(CCC3C4CCC(OC(C)=O)C4(C)CCC32)O1 (stereo not drawn) | 66% (inactive) |
| Cc1[nH]c2ccccc2c1C1Cc2ccccc2N1 (stereo not drawn) | -12% (inactive) and 76% (active) |
| COc1ccc(C2c3cc4c(cc3OC(NNC(N)=O)C2C)OCO4)cc1 (stereo not drawn) | 99% (active) |
| Oc1ccc(C(O)(c2ccccc2)c2ccccc2)cc1 | 48% (inactive) and 94% (active) |
| COc1ccc(CC(=O)c2ccc(O)cc2O)cc1 | 71% (active) |
| COC(=O)C#CC(=O)OC | 99% (active) |
| O=C1OC2=C(c3ccccc3)CCCC2C1=O (stereo not drawn) | 93% (active) |
| CC(C)C(NC(=O)C(N)CCC(=O)O)C(=O)O (stereo not drawn) (H-Glu-Val-OH; configuration not given here) | 0% (inactive) |
| CC1(C)CC(=O)C2=C(C1)OC1=C(CC(C)(C)CC1=O)C2c1ccccc1Cl (stereo not drawn) | -10% (inactive) |
| O=C(CC(=O)CC(O)(c1ccccc1)c1ccccc1)CC(=O)c1ccccc1 | 96% (active) |
| O=Nc1ccc(C=C2C(=O)C=CC2=O)cc1 | 99% (active) |
| C[N+]1(Cc2ccc(Cl)c(Cl)c2)CCCC1C1CCCN(Cc2ccc(Cl)c(Cl)c2)C1 (stereo not drawn) | 61% (inactive) |
| C[C@H]1CC[C@H]([C@@H](C)[C@H]2[C@@H](O)C[C@H]3[C@@H]4CC[C@H]5C[C@@H](O)CC[C@]5(C)[C@H]4CC[C@]23C)NC1 | 98% (active) and 92% (active) |
| CCOP(=O)(OCC)C(C)(CC)NC(=O)C(C(F)(F)F)C(F)(F)F (stereo not drawn) | 19% (inactive) |
| [N-]=[N+]=NC(=O)Nc1cccc(C(F)(F)F)c1 | 98% (active) |
| NC(C/[N+]([O-])=N/O)C(=O)O (stereo not drawn) | 4% (inactive) |
| NC(=O)N/N=C/c1ccc([N+](=O)[O-])o1 | 22% (inactive) |
